Data reported in ChEMBL document CHEMBL1157539, “Thousands of chemical starting points for antimalarial lead identification” (Nature, 2010).

What was measured:
Assay type in all cases: functional
Plasmodium falciparum [1] = experiment: GSK_TCMDC: Inhibition of Plasmodium falciparum 3D7 in whole red blood cells, using parasite LDH activity as an index of growth. Test compounds present at 2uM
Plasmodium falciparum [2] = experiment: GSK_TCMDC: Inhibition of Plasmodium falciparum Dd2 in whole red blood cells, using parasite LDH activity as an index of growth. Test compounds present at 2uM
HepG2 = experiment: GSK_TCMDC: Percent inhibition of human HepG2 cell line. Test compounds present at 10uM.

| SMILES | Inhibition (Plasmodium falciparum [1]) | Inhibition (Plasmodium falciparum [2]) | Inhibition (HepG2) |
| --- | --- | --- | --- |
| Br.CC(CON1C(N)=NC(N)=NC1(C)C)c1ccc(Cl)cc1Cl (stereo unspecified) | 97% | 95% | 64% |
| O=C(O)C(F)(F)F.Oc1ccc(CCCNc2nc(NCc3ccccc3-c3ccccc3)nc(N3CCNCC3)n2)cc1 | 94% | 48% | 39% |
| CN(C(=O)Cc1ccc(Cl)cc1)C1CCN(CCCCCNC(=O)/C=C/c2ccc(Cl)c(Cl)c2)CC1 | 83% | 16% | 69% |
| CN1CCCN(Cc2cccc(-c3ccc(NC(=O)c4cccc(Cl)c4)cc3)c2)CC1.O=C(O)C(F)(F)F | 90% | 10% | 34% |
| Cl.O=C(O[C@H]1CN[C@H](C#Cc2cc3c(Nc4ccc(OCc5cccc(F)c5)c(Cl)c4)ncnc3s2)C1)N1CCCC1 | 99% | 67% | 11% |
| CCOC(=O)c1ccc(OCCOc2ccccc2)cc1 | 99% | 0% | 63% |
| CCN(CC)CCN(Cc1ccc(-c2ccc(C(F)(F)F)cc2)cc1)C(=O)Cn1cc(Cc2cnn(C)c2)c(=O)n2nc(-c3ccccc3)cc12.O=C(O)C(O)C(O)C(=O)O | 100% | 74% | 18% |
| Cc1noc(C)c1-c1cccc(CNCc2cccc(-c3ccc(-c4nc5ccccc5[nH]4)s3)c2)c1.O=C(O)C(F)(F)F | 100% | 29% | 24% |
| CC(ON1C(N)=NC(N)=NC1(C)C)c1ccccc1 (stereo unspecified) | 96% | 58% | 65% |
| CCc1ccc(C(=O)Nc2cccc(CN3CCCN(Cc4ccc(O)cc4)CC3)c2)cc1.O=C(O)C(F)(F)F | 100% | 74% | 11% |
| Cc1ccc(NS(=O)(=O)c2ccc(C(C)N3CCC(N4CCCCC4)CC3)cc2)cc1C (stereo unspecified) | 97% | 82% | 66% |
| CCCCCC(C)C(C)c1cc(O)c2c(c1)OC(C)(C)CC2=Cc1ccncc1 (stereo unspecified) | 100% | 78% | 0% |
| Cc1ccc(CON2C(N)=NC(N)=NC23CCCCC3)c2ccccc12.Cl | 98% | 56% | 57% |
| OC1=C2C(=Nc3ccccc3SC2c2cccs2)c2ccccc21 (stereo unspecified) | 96% | 93% | 8% |
| Cc1cccc2nc(-c3ccc(-c4cccc(NC(=O)C(=O)c5cccn5C)c4)cc3)[nH]c12 | 98% | 17% | 30% |
| COc1ccc(NC(=O)[C@H](CC(C)C)Nc2cc(C)nc(NCCc3ccc(F)cc3)n2)cc1.O=C(O)C(F)(F)F | 100% | 79% | 1% |
| O=C(CSc1nc(-c2ccccc2Cl)ns1)Nc1ccc2c(c1)OCO2 | 93% | 77% | 0% |
| O=C(Nc1cccc(-c2ccc(CN3CCC(O)CC3)cc2)c1)c1cccc(Cl)c1.O=C(O)C(F)(F)F | 96% | 2% | 11% |
| Cc1ccc(Cn2cnc(N3CC(C)NC(C)C3)cc2=O)cc1NC(=O)Nc1ccc(-c2ccccc2)cc1.O=C(O)C(F)(F)F (stereo unspecified) | 96% | 15% | 18% |
| CC(C)(C)c1ccc(CNCCOc2ccc(Nc3nnc(-c4ccc(-c5ncc[nH]5)cc4)o3)c3ccccc23)cc1.O=C(O)C(F)(F)F | 100% | 88% | 43% |
| COc1ccc(OC)c(Cc2cnc3nc(N)[nH]c(=O)c3c2C)c1 | 98% | 4% | 62% |
| Cc1[nH]c(C)c(-c2ccc(-c3ccc(Cl)cc3)nc2)c(=O)c1Br | 97% | 96% | 21% |
| CCOC(=O)C1=C(C)N=c2sc(=Cc3cc(Cl)ccc3O)c(=O)n2C1c1cc(OC)c(OC)cc1Br (stereo unspecified) | 97% | 76% | 6% |
| CS(=O)(=O)c1ccc(CNCc2ccc(-c3ccc(-c4nc5cc(C(F)(F)F)ccc5[nH]4)cc3)cc2)cc1.O=C(O)C(F)(F)F | 100% | 82% | 26% |
| O=C(NC1CCCCC1)N(Cc1ccc(-c2ccc(CNCc3ccc4c(c3)OCO4)cc2)cc1)C1CCN(Cc2ccccc2)CC1.O=C(O)C(F)(F)F | 100% | 72% | 28% |
| Cc1[nH]c(C)c(-c2ccc(OCCCc3ccccn3)cc2)c(=O)c1Br.Cl | 98% | 97% | 0% |
| Fc1ccc2[nH]c(-c3cccc(-c4cccc(CNCCc5ccncc5)c4)c3)nc2c1.O=C(O)C(F)(F)F | 100% | 88% | 22% |
